The panel holds about 79,000 compounds, 15% with a hit somewhere; the sample as a whole holds those more often. Values without a mark were called inactive. The source made the active and inactive calls. Cut-off read from the data, not from the text of the source: active = growth inhibition above about 70%; inactive = the rest.
Assay: NCI Yeast Anticancer Drug Screen. Data for the mlh1 rad18 strain (AID 175)
Conditions: S. cerevisiae mlh1 rad18 strain growth inhibition, stronger effect = higher value
Procedure: Growth inhibition of yeast strains with defined genetic alterations is measured as a screen for potential anti-cancer activity. Selected strains with alterations in DNA damage repair or cell cycle control were exposed to compounds and growth inhibition was measured relative to vehicle treated controls. The strain used in this assay is mlh1 rad18

[1] = at 5.0 µM (retest, dose inferred, filed as 0.5)
[2] = at 50.0 µM (retest, dose inferred, filed as 5.0)

COc1ccc(/C(C)=N/OC(=O)c2c(-c3ccccc3Cl)noc2C)cc1CN1CCOCC1
growth inhibition [1]: 53% | growth inhibition [2]: 85% (active) | growth inhibition (at 50.0 µM): 57.4%

COc1cc(C2SCC(=O)N2c2nnc(C(F)(F)F)s2)cc(OC)c1OC (configuration not stated)
growth inhibition [1]: -4% | growth inhibition [2]: -9% | growth inhibition (at 50.0 µM): 0.35%

CC(C)c1ccccc1NC(=O)/C(Cl)=C(\Cl)C(=O)O
growth inhibition [1]: 21% | growth inhibition [2]: 28% | growth inhibition (at 50.0 µM): 11.9%

CCOC(=O)c1cc(-c2ccc(Cl)cc2)c([N+](=O)[O-])n1C
growth inhibition [1]: 45% | growth inhibition [2]: 97% (active) | growth inhibition (at 50.0 µM): 87.9% (active)

CC(C)c1cc(C(C)C)c(O)c(C([O-])[O-])c1.CC(C)c1cc(C(C)C)c(O)c(C([O-])[O-])c1.CC(C)c1cc(C(C)C)c(O)c(C([OH2+])[OH2+])c1.CC(C)c1cc(C(C)C)c(O)c(C([OH2+])[OH2+])c1.[Cu+2].[Cu+2].[OH3+].[OH3+]
growth inhibition [1]: -12% | growth inhibition [2]: 59% | growth inhibition (at 50.0 µM): 38.2%

Cc1cc(I)ccc1N
growth inhibition [1]: 41% | growth inhibition [2]: 73% (active) | growth inhibition (at 50.0 µM): 85.6% (active)

O=C1Nc2ccc(Cl)c(I)c2C1=O
growth inhibition [1]: 0% | growth inhibition [2]: 68% | growth inhibition (at 50.0 µM): 67.2%

CC[C@@]1(O)C(=O)OCc2c1cc1n(c2=O)Cc2cc3c(N)cccc3nc2-1
growth inhibition [1]: -6% | growth inhibition [2]: 1% | growth inhibition (at 50.0 µM): 5.1%

C/C(=N/NC(=S)N1CCCCCC1)c1cccc(/C(C)=N\NC(=S)N2CCCCCC2)n1
growth inhibition [1]: 59% | growth inhibition [2]: 91% (active) | growth inhibition (at 50.0 µM): 90.3% (active)

CCCCc1cc(O)ccc1O
growth inhibition [1]: -86% | growth inhibition [2]: 42% | growth inhibition (at 50.0 µM): 64.3%

O=C(NCCCCNCCCNC(=O)c1cc(-c2ccccc2)nc2ccccc12)c1cc(-c2ccccc2)nc2ccccc12
growth inhibition [1]: -13% | growth inhibition [2]: 92% (active) | growth inhibition (at 50.0 µM): 39.5%

Cc1ccc(Cl)c2[nH]c(-c3ccccc3)cc(=O)c12
growth inhibition [1]: -18% | growth inhibition [2]: 94% (active) | growth inhibition (at 50.0 µM): 62.8%

COc1ccc(C2c3cc4c(cc3OC(C)(O)C2C)OCO4)c(OC)c1 (configuration not stated)
growth inhibition [1]: -6% | growth inhibition [2]: 81% (active) | growth inhibition (at 50.0 µM): 93.5% (active)

O=C(O)c1ccccc1-c1ccccc1C(=O)Nc1ccc2c(c1)Cc1ccccc1-2
growth inhibition [1]: 6% | growth inhibition [2]: 54% | growth inhibition (at 50.0 µM): 76.5% (active)

— PubChem BioAssay (NCI)
